A selection: hits, their analogues and other compounds. The true share with any hit is near 1.5%.
Myeloid diff MLP = induction of myeloid progenitor differentiation, primary screen, cell-based, flow cytometry, MLPCN library | ER-HoxA9 myeloid progenitors, lysozyme-GFP differentiation | calls only at 10 µM | 1% of 360,000 active;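 active = normalized GFP-positive differentiation at or above the plate's own cutoff, the solvent-only control mean plus 3 SD; inconclusive = no clear call, values can overlap the other calls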;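 also: cells exposed to compound for four days before flow analysis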
TLR4-MyD88 BLA = inhibitors of TLR4-MyD88 association in cells, primary screen, cell-based, HeLa CL3-4, BLA complementation, FRET ratio; 0.18% of 200,000 active; HeLa CL3-4 TLR4/MyD88 BLA complementation; inhibition, % at 8.4 µM; Toll-like receptor 4 (Homo sapiens) + Myeloid differentiation primary response protein …; in the data active = inhibition above about 25%
NOD2-RIPK2 inh = NOD2-RIPK2 binding disruptors in cells, primary screen, fluorescence, CHO cells, BLA complementation | 0.38% of 360,000 active | Receptor-interacting serine/threonine-protein kinase 2 (Homo sapiens), O43353 | inhibition, % at 4.98 µM | CCF4 ratio; in the data active = inhibition above about 21%
Target sequence (O43353 whole entry, looked up): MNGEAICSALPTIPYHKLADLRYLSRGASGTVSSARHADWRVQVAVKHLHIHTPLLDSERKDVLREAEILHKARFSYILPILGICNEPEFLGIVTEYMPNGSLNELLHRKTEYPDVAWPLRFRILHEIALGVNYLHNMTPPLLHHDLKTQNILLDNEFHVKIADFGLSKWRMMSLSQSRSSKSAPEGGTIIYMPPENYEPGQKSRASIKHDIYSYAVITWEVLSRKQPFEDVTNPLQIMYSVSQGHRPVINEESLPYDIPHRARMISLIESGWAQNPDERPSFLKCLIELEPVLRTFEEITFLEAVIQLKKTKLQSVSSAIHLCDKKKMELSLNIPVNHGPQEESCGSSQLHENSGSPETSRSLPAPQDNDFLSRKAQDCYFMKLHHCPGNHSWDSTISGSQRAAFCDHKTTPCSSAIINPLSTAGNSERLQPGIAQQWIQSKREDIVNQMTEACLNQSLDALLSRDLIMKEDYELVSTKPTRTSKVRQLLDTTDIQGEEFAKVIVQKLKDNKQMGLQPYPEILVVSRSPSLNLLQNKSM
TLR9-MyD88 block = inhibitors of TLR9-MyD88 association in cells, primary screen, cell-based, CHO, BLA complementation, fluorescence | Toll-like receptor 9 (Homo sapiens) + Myeloid differentiation primary response protein … | CCF4 FRET ratio | 0.21% of 340,000 active | AID 504734, 2011 | inhibition, % at 4.98 µM;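 active = inhibition above the mean over all tested compounds plus 3 SD, cut at about 21% in these data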
NOD2 RIPK2 conf = NOD2-RIPK2 binding disruptors, retest, confirmation, fluorescence, CHO cells, BLA complementation, triplicate; shares compounds with NOD2-RIPK2 inh; CCF4 FRET; inhibition, % at 4.98 µM; 70% of 1,200 active; AID 624370, 2012;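 active = mean inhibition across replicates above a set limit taken from the earlier primary screen, cut at about 21% in these data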
BLA counter = counter-screen for NOD2-RIPK2 interaction inhibitors: BLA reporter; 57% of 1,200 active; inhibition, % at 4.98 µM; CHO BLA reporter, CCF4 FRET ratio, counterscreen; AID 624371; shares compounds with NOD2-RIPK2 inh;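 active = mean inhibition above the low-control mean inhibition plus three low-control SD, cut at about 11% in these data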
Of the large screens only hits and unclear results are named; the others gave an inactive call (follow-up assays come after a bar, where shown).

CCOc1ccc(-c2nnc(-c3ccccc3)n2-c2ccccc2)cc1	none
CC(C)c1nnc(NC(=O)CCS(=O)(=O)c2nc(-c3cccs3)cc(C(F)(F)F)n2)s1	NOD2-RIPK2 inh 41 | NOD2 RIPK2 conf inactive | BLA counter inactive
Cc1ccc(-c2ccc(CN3C(CC(C)C)C(=O)N(Cc4cn(CC5CCCCC5)nn4)CCS3(=O)=O)cc2)cc1 (stereo not given)	none (no result: TLR4-MyD88 BLA)
Cc1cc(N2CCN(C(C(=O)NC3CCCC3)c3ccco3)CC2)c2ccccc2n1 (stereo not given)	none (no result: TLR4-MyD88 BLA, TLR9-MyD88 block)
CC1(C(=O)NCc2cccc3ccccc23)CCN1Cc1cccc2c1OCO2 (stereo not given)	none (no result: TLR4-MyD88 BLA, TLR9-MyD88 block)
CNC(=O)c1nnsc1S(=O)(=O)c1ccc(Cl)cc1	Myeloid diff MLP inconclusive, NOD2-RIPK2 inh 85, TLR9-MyD88 block 41 | NOD2 RIPK2 conf 80 | BLA counter inactive
Cc1ccc2nc(N3CCC(C(=O)O)CC3)nc(-c3ccccc3)c2c1	none
Cc1ccc2nc(-c3ccco3)c(CC(C)(C)C)n2c1	none (no result: TLR4-MyD88 BLA, TLR9-MyD88 block)
Cc1cc(C)c2sc(N(CCCN(C)C)C(=O)c3ccc(S(=O)(=O)N4CCc5ccccc5C4)cc3)nc2c1	NOD2-RIPK2 inh 24 (no result: Myeloid diff MLP, TLR4-MyD88 BLA) | NOD2 RIPK2 conf 30 | BLA counter 17
CCOc1ccc(C(=O)Nc2nnc(S(=O)(=O)Nc3ccccc3C)s2)cc1	NOD2-RIPK2 inh 24 (no result: TLR4-MyD88 BLA) | NOD2 RIPK2 conf inactive | BLA counter inactive
COc1ccc(CCNC(=O)c2cc3ccc(Cl)cc3nc2N)cc1	none (no result: TLR4-MyD88 BLA, TLR9-MyD88 block)
COc1cccc(N2CCN(S(=O)(=O)c3c(C)[nH]c(C)c3C(=O)N3CCCC3)CC2)c1	NOD2-RIPK2 inh 23 (no result: TLR4-MyD88 BLA) | NOD2 RIPK2 conf inactive | BLA counter inactive
CCc1nc2ccc(C(=O)NCCCN3CCCC3=O)cn2c1N(CC)Cc1cccc(Br)c1	none (no result: TLR4-MyD88 BLA, TLR9-MyD88 block)
Clc1ccc2nc(-c3ccccc3)c(CC3CCCCC3)n2c1	none (no result: TLR4-MyD88 BLA, TLR9-MyD88 block)
CN1CCN(c2cccc3c2S(=O)(=O)N[C@@H](Cc2ccccc2)CO3)CC1	none (no result: TLR4-MyD88 BLA, TLR9-MyD88 block)
O=C(CSc1n[nH]c(-c2ccco2)n1)Nc1ccc(Br)cc1	none (no result: TLR4-MyD88 BLA)
O=C(NCc1cccnc1)/C(=C\c1ccc(-c2ccc(Br)cc2)o1)S(=O)(=O)c1ccccc1	NOD2-RIPK2 inh 33 (no result: Myeloid diff MLP) | NOD2 RIPK2 conf 30 | BLA counter inactive
N#CC1=C(N)Oc2cc(N)ccc2C1c1ccccc1Cl (stereo not given)	NOD2-RIPK2 inh 28 (no result: TLR4-MyD88 BLA) | NOD2 RIPK2 conf inactive | BLA counter inactive
Cc1cccc(NC(=O)[C@H](Cc2c[nH]c3ccccc23)NC(=O)[C@@H]2Cc3ccccc3CN2)c1	none (no result: TLR4-MyD88 BLA)
CC(=O)c1ccc(OCCCC(=O)Nc2ccc(C)c(S(=O)(=O)N3CCCCC3)c2)cc1	NOD2-RIPK2 inh 36 (no result: TLR4-MyD88 BLA) | NOD2 RIPK2 conf inactive | BLA counter inactive
Oc1ccc2ccccc2c1C=NC1CCCCC1	none
Cc1cc(C(=O)CN2C(=O)c3cccc(N)c3C2=O)c(C)n1Cc1cccs1	NOD2-RIPK2 inh 24 | NOD2 RIPK2 conf 29 | BLA counter 42
O=C(Nc1ccc2ccccc2c1)C(c1ccc(C(F)(F)F)cc1)n1c(=O)c(-c2cc3ccccc3[nH]2)nc2ccccc21 (stereo not given)	NOD2-RIPK2 inh 46 (no result: TLR4-MyD88 BLA, TLR9-MyD88 block) | NOD2 RIPK2 conf 40 | BLA counter 65
O=C(Nc1ccc2c3c(cccc13)CC2)c1cccc([N+](=O)[O-])c1	none
CN(C)c1ccc(-c2ccnc3c2CC(C)(C(=O)NCc2ccc(F)c(F)c2)O3)cc1 (stereo not given)	none (no result: TLR4-MyD88 BLA, TLR9-MyD88 block)
COc1ccccc1NS(=O)(=O)c1c(C)[nH]c(C)c1C(=O)N1CCCC1	NOD2-RIPK2 inh 36 (no result: TLR4-MyD88 BLA) | NOD2 RIPK2 conf inactive | BLA counter inactive
C=CCn1c(=O)/c(=C2/SC(C)=C(C)N2CC)s/c1=C1/C(=O)N(C)C(=S)N1c1ccccc1	none (no result: Myeloid diff MLP, NOD2-RIPK2 inh, TLR9-MyD88 block)
COc1ccc(NC(=O)C(c2cc3ccccc3o2)n2c(=O)c(-c3cc4ccccc4[nH]3)nc3ccccc32)cc1 (stereo not given)	NOD2-RIPK2 inh 51 (no result: TLR4-MyD88 BLA, TLR9-MyD88 block) | NOD2 RIPK2 conf 46 | BLA counter 68
CCCCc1c(-c2ccc(OC)c(OC)c2)ncn1CCc1ccccc1OC	none (no result: TLR4-MyD88 BLA, TLR9-MyD88 block)
COc1ccc(Cc2c(-c3ccc(C)cc3)nc3ccc(Cl)cn23)c(C)c1	none (no result: TLR4-MyD88 BLA, TLR9-MyD88 block)
COc1ccc(NC(=O)C(c2ccc(C#N)cc2)n2c(=O)c(-c3cc4ccccc4[nH]3)nc3ccccc32)cc1 (stereo not given)	NOD2-RIPK2 inh 56 (no result: TLR4-MyD88 BLA, TLR9-MyD88 block) | NOD2 RIPK2 conf 54 | BLA counter 72
COc1cc(N2C(=O)C=CC2=O)c(OC)cc1Cl	NOD2-RIPK2 inh 51 (no result: TLR4-MyD88 BLA) | NOD2 RIPK2 conf 80 | BLA counter 23
O=C(Nc1ccc2c(c1)OCCO2)C(c1ccccc1F)n1c(=O)c(-c2cc3ccccc3[nH]2)nc2ccccc21 (stereo not given)	NOD2-RIPK2 inh 49 (no result: TLR4-MyD88 BLA, TLR9-MyD88 block) | NOD2 RIPK2 conf 45 | BLA counter 67
CCCCOc1ccc(C(O)(CC)CCN2CCOCC2)cc1 (stereo not given)	none
O=C(NCc1ccccc1Cl)c1csc([C@@H]2C[C@H](O)[C@@H](CO)O2)n1	none (no result: TLR4-MyD88 BLA, TLR9-MyD88 block)
COc1ccc(/C=C2/CCC(CN3CCOCC3)C2=O)cc1 (stereo not given)	Myeloid diff MLP inconclusive, NOD2-RIPK2 inh 34 (no result: TLR4-MyD88 BLA) | NOD2 RIPK2 conf 92 | BLA counter 18
O=c1c(O)c(-c2cccs2)oc2ccc(Cl)cc12	NOD2-RIPK2 inh 45, TLR9-MyD88 block 21 | NOD2 RIPK2 conf 45 | BLA counter 52
COc1cccc(N2CCN(c3ncnc4c3[nH]c3ccc(F)cc34)CC2C)c1 (stereo not given)	Myeloid diff MLP inconclusive, NOD2-RIPK2 inh 28 | NOD2 RIPK2 conf inactive | BLA counter inactive
Clc1ccc(-c2nc3c4ccccc4ccn3c2Cc2ccccc2)cc1	none (no result: TLR4-MyD88 BLA)
CCCCCCCCN1C(=O)[C@H](CC(=O)NCC2CCCCC2)C[C@@]2(C(=O)OCC)CCC=C12	none (no result: TLR4-MyD88 BLA, TLR9-MyD88 block)
CCCCNC(=O)c1c(N)[nH]c(C(=O)c2ccccc2)c1-c1ccc(Cl)cc1	none (no result: TLR4-MyD88 BLA, TLR9-MyD88 block)
CCO[C@H]1OC(C(=O)NCc2ccccc2)=C[C@@H](c2ccc(Br)cc2)[C@@H]1CCCO	NOD2-RIPK2 inh 29 | NOD2 RIPK2 conf inactive | BLA counter inactive
Cc1cc(C(=O)NCc2ccco2)on1	none

High-throughput results from PubChem.
